Records with an inconclusive call do not appear. Active and inactive are the calls of the source. Unless noted, the call rests on the fitted dose curve; in most records, active means well fitted curve in the direction sought with a large enough effect in the repeat runs; inconclusive means weak or mixed curves; inactive means no such curve, though single readings can be large; an effect the other way counts as inactive or inconclusive.
Columns and labels:
[1] = target: Estrogen receptor (Homo sapiens) (UniProt P03372); assay: qHTS assay to identify small molecule antagonists of the estrogen receptor alpha (ER-alpha) signaling pathway using the BG1 cell line in the presence of 0.1 nM 17-beta-estradiol (AID 1259244); further: nearly all actives have a fitted effect of over 50% in size
How it was run: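 After 5 days in hormone-depleted medium (charcoal-stripped serum, no phenol red), VM7Luc4E2 cells were seeded, incubated 24 h, then co-treated with compound and 0.1 nM (final) estradiol for 22 h before luminescence detection.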

[2] = qHTS assay to identify small molecule HDAC inhibitors (AID 1259364); further: top concentration of the series differs between compounds; nearly all actives have a fitted effect of over 45% in size
How it was run: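 Homogeneous cell-based luminescent assay of endogenous class I/II HDAC activity; HCT-116 cells, 2 h compound exposure, 30 min HDAC-Glo development at RT.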

[3] = qHTS assay to identify small molecule HDAC inhibitors - cell viability counter screen (AID 1259365); further: series mostly up to about 92 µM; nearly all actives have a fitted effect of over 50% in size
How it was run: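 Viability readout: CellTiter-Glo luminescence. Wild-type HCT-116 cells, 2hr compound treatment following overnight attachment at 37 C.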

[4] = qHTS assay to identify small molecule agonists of the sonic hedgehog signaling (Shh) pathway - cell viability counter screen (AID 1259366); further: nearly all actives have a fitted effect of over 50% in size
How it was run: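 Viability measured fluorometrically (CellTiter-Fluor, 1hr, 37C) in 3T3 Gli1-Luc reporter cells after 23hr compound exposure within a 24hr incubation at 37C/5% CO2.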

[5] = qHTS assay to identify small molecule antagonists of the sonic hedgehog signaling (Shh) pathway - cell viability counter screen (AID 1259367); further: nearly all actives have a fitted effect of over 55% in size
How it was run: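 Cells: 3T3 Gli1-Luc, 2,000/well, 4 hr pre-incubation. Compounds in DMSO, then conditioned medium. Incubation 24 hr, 37C, 5% CO2. CellTiter-Fluor at 23 hr, 1 hr, fluorescence.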

[6] = qHTS assay to identify small molecule agonists of the sonic hedgehog signaling (Shh) pathway (AID 1259368; calls by dose curve;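 further: NIH/3T3-derived 3T3Gli1-Luc cells carrying a stable Gli1-driven firefly luciferase reporter; series mostly up to about 92 µM; nearly all actives have a fitted effect of over 15% in size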)
How it was run: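 Steps: seed 3T3 Gli1-Luc cells, incubate 4 hr at 37 C, pin-transfer compounds in DMSO alongside a positive control, incubate 24 hr, add luciferase detection reagent, wait 30 min at room temperature, read luminescence.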

[7] = qHTS assay to identify small molecule antagonists of the sonic hedgehog signaling (Shh) pathway (AID 1259369; calls by dose curve; further: nearly all actives have a fitted effect of over 45% in size)
How it was run: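 Inhibition of Shh signalling is measured as reduced Gli1-response-element firefly luciferase output in an NIH/3T3-derived stable reporter clone stimulated with conditioned medium for 24hr.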

[8] = target: Estrogen receptor beta (Homo sapiens) (UniProt Q92731); assay: qHTS assay to identify small molecule agonists of the estrogen receptor beta (ER-beta) signaling pathway (AID 1259377; active means well fitted activation curve with a large enough effect in the signal ratio in the repeat runs, not every such curve was filed as active; the % refers to the signal ratio)
How it was run: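 A UAS-controlled beta-lactamase reporter in ER-beta-UAS-bla HEK293T cells reports receptor activation. Compounds act for 16 hr at 37C in 2% charcoal-stripped serum, and a FRET substrate is read by fluorescence after 2 hours.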

[9] = qHTS assay to identify small molecule phospholipidosis (PLD) inducers (AID 1259344; active means well fitted curve in the direction sought with a large enough effect; an effect the other way counts as inactive or inconclusive)
How it was run: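 Phospholipidosis is scored by imaging LipidTOX-stained pits in HepG2 cells exposed to compound for 24 h at 37 C; pit counts and integrated intensities per well and per cell serve as outputs.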
On the % scale 0 is the no-effect control and ±100 the full control effect.

Chain of Estrogen receptor beta (Homo sapiens) (Q92731 whole entry, looked up): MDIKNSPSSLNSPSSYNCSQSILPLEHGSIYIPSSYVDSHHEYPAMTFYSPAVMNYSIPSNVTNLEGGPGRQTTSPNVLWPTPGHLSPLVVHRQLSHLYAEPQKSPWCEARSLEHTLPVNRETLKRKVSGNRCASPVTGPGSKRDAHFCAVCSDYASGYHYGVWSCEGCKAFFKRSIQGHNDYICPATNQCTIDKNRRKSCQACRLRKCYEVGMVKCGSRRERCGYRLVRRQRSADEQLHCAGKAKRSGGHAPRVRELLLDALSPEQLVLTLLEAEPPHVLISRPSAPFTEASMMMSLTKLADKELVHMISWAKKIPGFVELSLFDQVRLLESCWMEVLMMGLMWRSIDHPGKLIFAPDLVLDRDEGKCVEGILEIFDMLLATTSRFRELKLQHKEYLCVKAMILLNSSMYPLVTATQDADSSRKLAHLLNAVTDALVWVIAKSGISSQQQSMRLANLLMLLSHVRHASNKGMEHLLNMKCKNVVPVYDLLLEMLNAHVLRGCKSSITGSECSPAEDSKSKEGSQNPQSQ
Chain of Estrogen receptor (Homo sapiens) (P03372 whole entry, looked up): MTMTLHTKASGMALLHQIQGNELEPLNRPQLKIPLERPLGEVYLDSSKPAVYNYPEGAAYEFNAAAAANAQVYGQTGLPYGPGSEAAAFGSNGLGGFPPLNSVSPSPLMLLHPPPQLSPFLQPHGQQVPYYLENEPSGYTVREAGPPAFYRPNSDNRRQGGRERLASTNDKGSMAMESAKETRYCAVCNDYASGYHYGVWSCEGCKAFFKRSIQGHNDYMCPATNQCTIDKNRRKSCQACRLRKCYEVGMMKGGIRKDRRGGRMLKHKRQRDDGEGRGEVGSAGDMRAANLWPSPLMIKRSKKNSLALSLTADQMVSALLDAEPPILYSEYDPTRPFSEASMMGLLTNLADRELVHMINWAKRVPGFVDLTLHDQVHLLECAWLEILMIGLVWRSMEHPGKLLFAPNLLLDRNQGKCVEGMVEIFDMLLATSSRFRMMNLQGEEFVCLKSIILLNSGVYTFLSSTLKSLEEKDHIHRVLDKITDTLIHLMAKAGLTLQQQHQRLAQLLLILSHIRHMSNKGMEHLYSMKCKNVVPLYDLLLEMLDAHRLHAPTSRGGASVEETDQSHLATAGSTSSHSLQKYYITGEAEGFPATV

CC(C)(C)C(=O)c1ccccc1
inactive: outcome [1] | Potency [2] | outcome [3] | Potency [4] | Potency [5] | outcome [6] | Potency [7]

CC(C)(CCC(=O)O)C(=O)O
inactive: outcome [1] | Potency [2] | outcome [3] | Potency [4] | Potency [5] | outcome [6] | Potency [7] | Potency [8]

CN(C)C(=O)Oc1cccc([N+](C)(C)C)c1
inactive: outcome [1] | outcome [9] | Potency [2] | Potency [4] | Potency [5] | outcome [6] | Potency [7]

COc1cc(C(=O)OC(COCCC(C)C)CN2CCOCC2)cc(OC)c1OC (stereo unspecified)
inactive: outcome [1] | outcome [9] | Potency [2] | Potency [4] | Potency [5] | outcome [6] | Potency [7] | Potency [8]

CC(CO)(CO)[N+](=O)[O-]
inactive: outcome [1] | Potency [2] | outcome [3] | Potency [4] | Potency [5] | outcome [6] | Potency [7]

Nc1ccn([C@@H]2O[C@H](CO)[C@@H](O)[C@@H]2O)c(=O)n1
inactive: outcome [1] | Potency [2] | outcome [3] | Potency [4] | Potency [5] | outcome [6]

CC(C)=CCC/C(C)=C/C#N
inactive: outcome [1] | Potency [2] | outcome [3] | Potency [4] | Potency [5] | outcome [6]

CC/C=C\CCOC(C)OCC (stereo unspecified)
inactive: outcome [1] | Potency [2] | outcome [3] | Potency [4] | Potency [5] | outcome [6] | Potency [7]

CNCC(O)c1ccc(O)c(O)c1 (stereo unspecified)
inactive: outcome [1] | Potency [2] | outcome [3] | Potency [4] | Potency [5] | outcome [6] | Potency [7]

CC(C)(C)OC(=O)c1cccc(N)c1
inactive: outcome [1] | Potency [2] | outcome [3] | Potency [4] | Potency [5] | outcome [6] | Potency [7] | Potency [8]

CO[Si](C)(OC)c1ccccc1
inactive: outcome [1] | Potency [2] | outcome [3] | Potency [4] | Potency [5] | outcome [6] | Potency [7]

C=CC(=O)OCCCl
inactive: outcome [1] | Potency [2] | outcome [3] | Potency [4] | Potency [5] | outcome [6] | Potency [7]

CCN1C=CN(C)C1C (stereo unspecified)
inactive: outcome [1] | Potency [2] | outcome [3] | Potency [4] | Potency [5] | outcome [6] | Potency [7]

CC(=O)c1cnccn1
inactive: outcome [1] | Potency [2] | outcome [3] | Potency [4] | Potency [5] | outcome [6] | Potency [7]

NC(CCC(=O)O)C(=O)O (stereo unspecified)
inactive: outcome [1] | Potency [2] | outcome [3] | Potency [4] | Potency [5] | outcome [6] | Potency [7]

CC1=CC(=O)[C@H]2C[C@@H]1C2(C)C
inactive: outcome [1] | Potency [2] | outcome [3] | Potency [4] | Potency [5] | outcome [6] | Potency [7]

CCC1C(=O)OCC1Cc1cncn1C (stereo unspecified)
inactive: outcome [1] | outcome [9] | Potency [2] | Potency [4] | Potency [5] | outcome [6] | Potency [7]

CC(C)c1ccc2ncccc2c1
inactive: outcome [1] | Potency [2] | outcome [3] | Potency [4] | Potency [5] | outcome [6] | Potency [7]

CC(C)(N)C#N
inactive: outcome [1] | Potency [2] | outcome [3] | Potency [4] | Potency [5] | outcome [6] | Potency [7] | Potency [8]

c1ccc(Cc2ccccc2)cc1
inactive: outcome [1] | Potency [2] | outcome [3] | Potency [4] | Potency [5] | outcome [6] | Potency [7] | Potency [8]

CCCCN(CCC(=O)OCC)C(C)=O
inactive: outcome [1] | Potency [2] | outcome [3] | Potency [4] | Potency [5] | outcome [6] | Potency [7]

CC(C)COC(=O)c1ccc(N)cc1
inactive: outcome [1] | outcome [9] | outcome [3] | Potency [4] | Potency [5] | outcome [6] | Potency [7]

COc1ccnc(CS(=O)c2nc3cc(OC(F)F)ccc3[nH]2)c1OC (stereo unspecified)
inactive: outcome [1] | Potency [2] | outcome [3] | Potency [4] | Potency [5] | outcome [6]

CCOCC(C)O (stereo unspecified)
inactive: outcome [1] | Potency [2] | outcome [3] | Potency [4] | Potency [5] | outcome [6] | Potency [7] | Potency [8]

CCC(C)(CCCC(C)C)OC(C)=O (stereo unspecified)
inactive: outcome [1] | Potency [2] | outcome [3] | Potency [4] | Potency [5] | outcome [6] | Potency [7] | Potency [8]

CCOC(=O)C1=NOC(c2ccccc2)(c2ccccc2)C1
inactive: outcome [1] | Potency [2] | outcome [3] | Potency [4] | Potency [5] | outcome [6]

Cc1cc(C)c(N=Nc2c(O)c(S(=O)(=O)O)cc3cc(S(=O)(=O)O)ccc23)cc1C
inactive: activity change, negative = inhibition [1] -1.05% [at 8.39 µM] | activity change, negative = inhibition [2] -2.59% [at 8.39 µM] | activity change, negative = cytotoxicity [3] -2.91% [at 8.39 µM] | viability change, negative = cytotoxic [4] -2.37% [at 8.39 µM] | viability change, negative = cytotoxic [5] -9.99% [at 8.39 µM] | activity change [6] -1.73% [at 8.39 µM] | activity change, negative = inhibition [7] 9.78% [at 8.39 µM]

FB(F)F
inactive: outcome [1] | Potency [2] | outcome [3] | Potency [4] | Potency [5] | outcome [6] | Potency [7]

CCCC(C)C(=O)OCC (stereo unspecified)
inactive: outcome [1] | Potency [2] | outcome [3] | Potency [4] | Potency [5] | outcome [6] | Potency [7]
